Test results published in PubChem BioAssay (Tox21).
Several values for one entry are separate records, joined by “and”; a condition that tells them apart may be missing. Equal values may be shown once. Inconclusive results are not listed. Entries that show only a call come without a potency. Where a structure was tested more than once in an assay, its records may differ in their call. Activity calls are given as the source filed them. Calls come from the whole dose curve; as a rule, active = well fitted curve in the direction sought with a large enough effect in the repeat runs; inconclusive = weak or mixed curves; inactive = no such curve, though single readings can be large; an effect the other way counts as inactive or inconclusive.

Columns and labels:
[1] = qHTS RealTime-Glo MT Cell Viability Assay in HepG2 cells - 40 hour (AID 1224870); note: nearly all actives have a fitted effect of over 50% in size
Procedure, shortened: (§1)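 HepG2 cells mixed with RealTime-Glo MT reagents (NanoLuc plus cell-permeant prosubstrate) were seeded at 600 cells/well, incubated 5 h at 37 C/5% CO2, then pinned with compounds in DMSO; nonlytic luminescence tracked viability during 40 h treatment.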

[2] = A CellTox Green Cytotoxicity Assay to monitor cytotoxicity in HEK293 cells - 40 hour (AID 1224871); note: nearly all actives have a fitted effect of over 45% in size; note: potency is the fitted concentration of half-maximal effect
Procedure, shortened: (§2)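 Real-time, in one plate: 600 HEK293 cells/well with dead-cell DNA dye, pinned compound after 5 h, 37 C incubation over 40 h; viable cells give no appreciable fluorescence.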

[3] = qHTS RealTime-Glo MT Cell Viability Assay in HEK293 cells - 16 hour (AID 1224872); note: top concentration of the series differs between compounds; nearly all actives have a fitted effect of over 50% in size
Procedure, shortened: (§3)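 HEK293 cells were seeded at 600 cells/well together with NanoLuc luciferase and cell-permeant prosubstrate, preincubated 5 h at 37 C/5% CO2, then given compound in DMSO by pintool. Luminescence from viable-cell prosubstrate reduction was read repeatedly over 40 h.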

[4] = qHTS RealTime-Glo MT Cell Viability Assay in HepG2 cells - 8 hour (AID 1224873); note: nearly all actives have a fitted effect of over 55% in size
Procedure, shortened: as §1

[5] = qHTS RealTime-Glo MT Cell Viability Assay in HEK293 cells - 40 hour (AID 1224874); conditions: RealTime-Glo luminescence; max response: stronger effect = lower value; note: nearly all actives have a fitted effect of over 50% in size
Procedure, shortened: (§4)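 Kinetic, non-lysing viability readout. Seed HEK293 (600/well) with reagent, incubate 5 h at 37 C/5% CO2, pin 23 nL compound in DMSO, incubate at 37 C, read luminescence at 0, 8, 16, 24, 32, 40 h.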

[6] = A CellTox Green Cytotoxicity Assay to monitor cytotoxicity in HEK293 cells - 24 hour (AID 1224875); note: series mostly up to about 77 µM; nearly all actives have a fitted effect of over 45% in size
Procedure, shortened: as §2

[7] = A CellTox Green Cytotoxicity Assay to monitor cytotoxicity in HepG2 cells - 16 hour (AID 1224876); note: nearly all actives have a fitted effect of over 45% in size
Procedure, shortened: (§5)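 Cytotoxicity was tracked as dead-cell DNA fluorescence in HepG2 cells treated with test compounds at 37 C; each time-point value comes from one kinetic series spanning 0, 8, 16, 24, 32 and 40 h.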

[8] = qHTS RealTime-Glo MT Cell Viability Assay in HepG2 cells - 32 hour (AID 1224877); note: nearly all actives have a fitted effect of over 55% in size
Procedure, shortened: (§6)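 HepG2 cells were seeded at 600 cells/well together with NanoLuc luciferase and a cell-permeant prosubstrate, preincubated 5 h at 37 C/5% CO2, then pin-dosed with compounds in DMSO. Nonlytic luminescence from viable cells was read at each time point.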

[9] = A CellTox Green Cytotoxicity Assay to monitor cytotoxicity in HepG2 cells - 24 hour (AID 1224878); note: nearly all actives have a fitted effect of over 45% in size
Procedure, shortened: as §5

[10] = A CellTox Green Cytotoxicity Assay to monitor cytotoxicity in HepG2 cells - 40 hour (AID 1224879); note: nearly all actives have a fitted effect of over 40% in size
Procedure, shortened: as §5

[11] = qHTS RealTime-Glo MT Cell Viability Assay in HEK293 cells - 0 hour (AID 1224880)
Procedure, shortened: as §4

[12] = A CellTox Green Cytotoxicity Assay to monitor cytotoxicity in HEK293 cells - 32 hour (AID 1224881); note: nearly all actives have a fitted effect of over 40% in size; note: potency is the fitted concentration of half-maximal effect
Procedure, shortened: as §2

[13] = A CellTox Green Cytotoxicity Assay to monitor cytotoxicity in HepG2 cells - 0 hour (AID 1224882); note: nearly all actives have a fitted effect of over 35% in size
Procedure, shortened: as §5

[14] = A CellTox Green Cytotoxicity Assay to monitor cytotoxicity in HepG2 cells - 32 hour (AID 1224883); note: nearly all actives have a fitted effect of over 50% in size
Procedure, shortened: as §5

[15] = A CellTox Green Cytotoxicity Assay to monitor cytotoxicity in HEK293 cells - 8 hour (AID 1224884); note: nearly all actives have a fitted effect of over 35% in size
Procedure, shortened: as §2

[16] = qHTS RealTime-Glo MT Cell Viability Assay in HepG2 cells - 16 hour (AID 1224885); note: nearly all actives have a fitted effect of over 50% in size
Procedure, shortened: as §6

[17] = qHTS RealTime-Glo MT Cell Viability Assay in HEK293 cells - 24 hour (AID 1224886)
Procedure, shortened: as §3

[18] = qHTS RealTime-Glo MT Cell Viability Assay in HEK293 cells - 8 hour (AID 1224887)
Procedure, shortened: as §4

[19] = A CellTox Green Cytotoxicity Assay to monitor cytotoxicity in HEK293 cells - 16 hour (AID 1224888); note: nearly all actives have a fitted effect of over 35% in size
Procedure, shortened: as §2

[20] = qHTS RealTime-Glo MT Cell Viability Assay in HepG2 cells - 0 hour (AID 1224889); note: nearly all actives have a fitted effect of over 50% in size
Procedure, shortened: as §6

| SMILES | Potency [1] | Potency [2] | Potency [3] | outcome [4] | max response [5] | Potency [6] | Potency [7] | Potency [8] | Potency [9] | Potency [10] | Potency [11] | Potency [12] | Potency [13] | Potency [14] | Potency [15] | Potency [16] | Potency [17] | Potency [18] | Potency [19] | Potency [20] |
| --- | --- | --- | --- | --- | --- | --- | --- | --- | --- | --- | --- | --- | --- | --- | --- | --- | --- | --- | --- | --- |
| CCCCCCCCCCCCCCCC(=O)O | inactive | inactive | inactive | inactive | -14.7% (inactive) and -1.54% (inactive) and -1.33% (inactive) | inactive | inactive | inactive | inactive | inactive | inactive | inactive | inactive | inactive | inactive | inactive | inactive | inactive | inactive | inactive |
| Cc1cn([C@H]2C[C@H](N=[N+]=[N-])[C@@H](CO)O2)c(=O)[nH]c1=O | inactive | inactive | inactive | inactive | -0.145% (inactive) and 3.87% (inactive) and 7.29% (inactive) | inactive | inactive | inactive | inactive | inactive | inactive | inactive | inactive | inactive | inactive | inactive | inactive |  | inactive | inactive |
| Cc1noc(NS(=O)(=O)c2ccc(N)cc2)c1C | inactive | inactive | inactive | inactive | 3.99% (inactive) and 6.51% (inactive) and 6.27% (inactive) | inactive | inactive | inactive | inactive | inactive | inactive | inactive | inactive | inactive | inactive | inactive | inactive | inactive | inactive | inactive |
| Cc1cc(=O)n(-c2ccccc2)n1C | inactive | 44.8 µM (active) and inactive | inactive | inactive | 5.11% (inactive) and 3.11% (inactive) and 1.5% (inactive) |  | inactive | inactive | inactive | inactive | inactive | 44.8 µM (active) and inactive | inactive | inactive | inactive | inactive | inactive | inactive |  | inactive |
| O=C(c1ccccc1)C(O)c1ccccc1 (configuration not stated) | inactive | inactive | inactive | inactive | 5.88% (inactive) and 18.1% (inactive) and 4.15% (inactive) | inactive | inactive | inactive | inactive | inactive | inactive | inactive | inactive | inactive | inactive | inactive | inactive | inactive | inactive | inactive |
| O=C(O)C(=O)O | inactive | inactive | inactive | inactive | -1.98% (inactive) and 1.92% (inactive) and 0.465% (inactive) | inactive | inactive | inactive | inactive | inactive | inactive | inactive | inactive | inactive | inactive | inactive | inactive |  | inactive | inactive |
| Cn1c(=O)c2[nH]cnc2n(C)c1=O | inactive | inactive | inactive | inactive | 0.637% (inactive) and -1.08% (inactive) and -2.33% (inactive) | inactive | inactive | inactive | inactive | inactive | inactive | inactive | inactive | inactive | inactive | inactive | inactive | inactive | inactive | inactive |
| O=C(O)c1cccnc1 | inactive | inactive | inactive | inactive | -0.0653% (inactive) [middle of 4 runs] | inactive | inactive | inactive | inactive | inactive | inactive | inactive |  | inactive | inactive | inactive | inactive |  | inactive | inactive |
| COc1ccc2[nH]cc(CCNC(C)=O)c2c1 | inactive | inactive | inactive | inactive | -2.36% (inactive) and -20% (inactive) and 4.03% (inactive) | inactive | inactive | inactive | inactive | inactive | inactive | inactive | inactive | inactive | inactive | inactive | inactive | inactive | inactive | inactive |
| Cc1ccc(O)cc1 | inactive | inactive | inactive | inactive | 8.24% (inactive) [middle of 4 runs] | inactive | inactive | inactive | inactive | inactive | inactive | inactive |  | inactive | inactive | inactive | inactive | inactive | inactive | inactive |
| OCCc1ccccc1 |  | inactive | inactive | inactive | 6.34% (inactive) and 10.1% (inactive) and 6.75% (inactive) | inactive | inactive | inactive | inactive | inactive | inactive | inactive | inactive | inactive | inactive | inactive | inactive | inactive | inactive | inactive |
